Bioassay records from PubChem BioAssay.
rRNA inh HTS: reduced GFP signal of wild-type E. coli, primary screen, bacterial rRNA inhibitor project, GFP/RFP fluorescence, OD600, single point. GFP signal change (wild-type ribosome), % (concentration not given with the values). AID 720706, 2013. E. coli WT GFP vs humanized-ribosome RFP mutants, 24 h; hits give low values; DMSO median 0, no signal -100. hit rate 1.6% among 350,000;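 active means significant combined selectivity score with lowered wild-type GFP, culture density cut under 30%, mutant RFP and density less affected; inactive means any of these conditions unmet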
DENV2 CPE: inhibitors of DENV2 cytopathic effect, primary screen, cell-based, plate reader, single concentration | hit rate 1.7% among 350,000 | AID 651640, 2012 | CPE inhibition, % at 9.99 µM | DENV2-infected cells, cytopathic effect rescue; in the data active means CPE inhibition above about 20%, passing the limit was not always enough; inconclusive means no clear call, values can overlap the other calls; tested in BHK-21 cells
CaV13 FRET inh: Primary screen for inhibitors of IQ motif and Ca2+-dependent inactivation inhibitor domain binding in CACNA1D, Förster resonance energy transfer in living cells, …; HEK cells, CFP/YFP FRET ICDI-IQ, plate reader, 10 min; percent FRET-ratio fall versus neutral wells; inhibition, % at 12.3 µM; hit rate 0.098% among 340,000; AID 743397;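 active means mean replicate inhibition of at least 30% and at least 1% of replicates passing that level; inconclusive means only one of the two criteria is met; inactive means neither criterion is met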
INS-1E GSIS act: GLuc luminescence reporter in INS-1E cells, primary screen for activators of glucose-dependent secretion of insulin | INS-1E GLuc reporter insulin secretion, 2-3 h | activation, % at 16.6 µM | hit rate 0.61% among 370,000;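 active means lowest replicate activation of at least 40%, so every replicate reaches that level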
ERAP1 HTS inh: human ERAP1 aminopeptidase inhibitors, primary screen, biochemical, single point, plate reader; recombinant ERAP1, Leu-AMC fluorescence, 60 min; inhibition, % at 10.7 µM; hit rate 0.15% among 340,000; AID 652197, 2013;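 active means mean replicate inhibition of at least 30%, or all replicates individually reaching that 30% level; inactive means mean below 30% and not every replicate reaching it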
Target sequence (Q9NZ08 whole entry, looked up): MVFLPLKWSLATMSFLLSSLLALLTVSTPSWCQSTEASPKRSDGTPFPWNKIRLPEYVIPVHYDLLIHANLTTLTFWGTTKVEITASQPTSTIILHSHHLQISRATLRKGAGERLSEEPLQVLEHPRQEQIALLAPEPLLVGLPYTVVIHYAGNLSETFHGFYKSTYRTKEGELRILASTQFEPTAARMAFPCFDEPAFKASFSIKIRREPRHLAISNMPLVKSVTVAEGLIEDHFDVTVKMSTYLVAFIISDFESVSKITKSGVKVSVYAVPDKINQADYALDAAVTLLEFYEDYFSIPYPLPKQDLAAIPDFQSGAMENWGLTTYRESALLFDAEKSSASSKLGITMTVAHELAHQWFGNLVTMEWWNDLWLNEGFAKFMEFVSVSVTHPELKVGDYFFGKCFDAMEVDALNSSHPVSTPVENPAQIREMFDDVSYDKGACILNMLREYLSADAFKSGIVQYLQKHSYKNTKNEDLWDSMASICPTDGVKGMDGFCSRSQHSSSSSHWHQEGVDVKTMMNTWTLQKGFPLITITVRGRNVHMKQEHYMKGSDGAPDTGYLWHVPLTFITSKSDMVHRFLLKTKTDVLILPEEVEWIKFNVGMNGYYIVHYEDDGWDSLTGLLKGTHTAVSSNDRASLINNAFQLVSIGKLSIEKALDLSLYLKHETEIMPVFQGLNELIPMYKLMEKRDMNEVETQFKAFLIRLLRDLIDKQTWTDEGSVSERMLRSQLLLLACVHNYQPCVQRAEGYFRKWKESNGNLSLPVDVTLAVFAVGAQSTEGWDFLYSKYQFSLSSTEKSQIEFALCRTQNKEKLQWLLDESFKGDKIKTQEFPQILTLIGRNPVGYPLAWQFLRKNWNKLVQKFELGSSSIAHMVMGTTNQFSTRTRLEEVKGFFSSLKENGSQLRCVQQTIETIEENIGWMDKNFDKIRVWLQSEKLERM
PGC1a acetyl inh: inhibitors of PGC1a acetylation signal, primary screen, cell-based, U2OS, AlphaScreen, inhibitor mode; inhibition, % at 15.6 µM; AlphaScreen anti-acetyl-lysine; with virally co-expressed GCN5 acetyltransferase; hit rate 0.17% among 350,000;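 active means every replicate shows inhibition of at least 40%; inconclusive means mean inhibition at least 40% but some replicate below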
Large screens that a line does not name were inactive; ! = not confirmed by another sample. Hits are enriched below; roughly 3.2% of the tested compounds scored in any of these assays.

COc1ccc(CN2CCNC(=O)C2CC(=O)NCC2CCOCC2)c(C)c1C (stereo not drawn)	DENV2 CPE 89.5 (no result: PGC1a acetyl inh)
COc1cccc(C2=Nn3c(nnc3-c3ccccc3O)SC2)c1	none (no result: rRNA inh HTS, DENV2 CPE, CaV13 FRET inh, INS-1E GSIS act, ERAP1 HTS inh)
COc1cccc(-n2c([S-])c(C(=O)Nc3ccc(S(=O)(=O)N4CCOCC4)cc3)[n+]3cc(C(N)=O)ccc23)c1	INS-1E GSIS act 44.7
C[C@H]1CN([C@@H](C)CO)C(=O)c2cccc(NC(=O)CCCCCC(=O)Nc3ccccc3N)c2O[C@H]1CN(C)C(=O)NC1CCCCC1	none (no result: CaV13 FRET inh)
N#C[C@H]1[C@H](c2ccccc2C2=CCCC2)[C@@H](CO)N1C(=O)Cc1ccncc1	none (no result: CaV13 FRET inh)
CCOc1cc(/C=C/c2cccc[n+]2C)ccc1O	none
CCOc1ccc(CCNC(=O)COC(=O)Cn2cnc3ccccc3c2=O)cc1OCC	none (no result: INS-1E GSIS act)
O=C(Nc1cccc(F)c1)N1CC(=O)N2[C@H](CO)[C@H](c3ccc(C#CCC4CCCC4)cc3)[C@H]2C1	none (no result: CaV13 FRET inh)
C[C@@H]1CN([C@@H](C)CO)C(=O)Cc2cc(NC(=O)Cn3cnnn3)ccc2O[C@@H]1CN(C)S(=O)(=O)c1ccccc1	none (no result: DENV2 CPE, CaV13 FRET inh, ERAP1 HTS inh, PGC1a acetyl inh)
CCOc1ccc(-n2c(=S)sc3c(=O)[nH]c(SCC(=O)N4CCC(C)CC4)nc32)cc1	rRNA inh HTS -25.1 (no result: DENV2 CPE)
CCN(C(=O)COC(=O)c1ccc([N+](=O)[O-])o1)c1cccc2ccccc12	rRNA inh HTS -19 (no result: PGC1a acetyl inh)
Cc1cccc2cc(-c3ccccc3)c(-c3ccccc3)c[n+]12	rRNA inh HTS -42
O=C(O)c1ccccc1C(=O)N1CCc2c([nH]c3ccccc23)C1C(F)(F)F (stereo not drawn)	rRNA inh HTS -30
C[C@@H]1CCCCO[C@@H](CN(C)S(=O)(=O)c2ccc(Cl)cc2)[C@H](C)CN([C@@H](C)CO)C(=O)c2cc(NC(=O)Nc3ccc(C(F)(F)F)cc3)ccc2O1	DENV2 CPE 35.5 (no result: CaV13 FRET inh, ERAP1 HTS inh)
COc1ccc(NC(=O)N(C)C[C@@H]2Oc3ccc(NC(=O)C4CCCCC4)cc3C(=O)N([C@H](C)CO)C[C@@H]2C)cc1	none (no result: CaV13 FRET inh)
O=C(C[C@H]1CC[C@H]2NC[C@@H](O)COC[C@@H]2O1)Nc1ccccc1	none (no result: CaV13 FRET inh)
C/C(=N\NC(=S)NC1CCCCC1)c1cccs1	rRNA inh HTS -25.6
Cc1cccc(Cl)c1OCCN1CCCC1	DENV2 CPE 70.5
COc1ccc2nc3ccccc3nc2c1NC(=O)c1ccc(Cl)cc1	INS-1E GSIS act 70.1 (no result: rRNA inh HTS, DENV2 CPE, ERAP1 HTS inh)
O=C(Nc1cccc(NC(=O)c2cccs2)c1)c1ccc2c(c1)OCO2	rRNA inh HTS -34 (no result: PGC1a acetyl inh)
N#C[C@@H]1[C@H](c2ccccc2C2=CCCCC2)[C@@H](CO)N1C(=O)c1ccccn1	DENV2 CPE 26.7 (no result: CaV13 FRET inh, ERAP1 HTS inh)
O=C(O)[C@H]1[C@H](CO)[C@H]2Cn3c(ccc(-c4ccccc4)c3=O)[C@H]2N1Cc1ccccc1F	none (no result: CaV13 FRET inh, PGC1a acetyl inh)
COc1ccc(CN(C)C[C@@H]2Oc3ccc(NS(=O)(=O)c4cccs4)cc3C(=O)N([C@@H](C)CO)C[C@H]2C)cc1	DENV2 CPE 32 (no result: CaV13 FRET inh)
O=c1[nH]c(/C=C/c2ccccc2Cl)c([N+](=O)[O-])c(=O)[nH]1	none
CCOC(=O)C1=C[C@@H](CC)N(S(=O)(=O)c2ccc([N+](=O)[O-])cc2)[C@H]1c1ccccc1	DENV2 CPE 42
C[C@@H]1CCCCO[C@@H](CN(C)C(=O)c2ccncc2)[C@@H](C)CN([C@H](C)CO)C(=O)c2cc(NC(=O)NC3CCCCC3)ccc2O1	DENV2 CPE 27 (no result: CaV13 FRET inh, ERAP1 HTS inh)
Cc1ccc(S(=O)(=O)N(C)C[C@@H]2OCCCC[C@H](C)Oc3ccc(NS(=O)(=O)c4cn(C)cn4)cc3C(=O)N([C@@H](C)CO)C[C@@H]2C)cc1	none (no result: CaV13 FRET inh)
O=C(CN1C(=O)C2CCCCC2C1=O)Nc1cccc(C(F)(F)F)c1 (stereo not drawn)	rRNA inh HTS -15
CC(C)NC(=O)N(C)C[C@@H]1Oc2ccccc2C(=O)N(C)C[C@@H]1C	none (no result: DENV2 CPE, CaV13 FRET inh, ERAP1 HTS inh, PGC1a acetyl inh)
Cc1noc(C)c1NC(=O)N(C)C[C@@H]1Oc2c(NC(=O)c3ccc(-c4nccs4)cc3)cccc2C(=O)N([C@H](C)CO)C[C@@H]1C	DENV2 CPE 33 (no result: CaV13 FRET inh)
COC(=O)CCN(Cc1ccccc1)S(=O)(=O)c1ccccc1Br	none
Cc1ccc(OCc2nnc(SCc3cc(=O)[nH]c4ccccc34)n2-c2ccccc2)cc1	DENV2 CPE 60.3 (no result: PGC1a acetyl inh)
COc1cc(C)c(C)cc1S(=O)(=O)N1CCCCC1c1cccnc1 (stereo not drawn)	INS-1E GSIS act 57 (no result: rRNA inh HTS, DENV2 CPE, CaV13 FRET inh, ERAP1 HTS inh)
O=C(COC(=O)c1cc(S(=O)(=O)N2CCCCC2)ccc1N1CCOCC1)NCCc1ccc(F)cc1	rRNA inh HTS -20.5 (no result: PGC1a acetyl inh)
Cc1ccc(CNC(=S)NC2CCC(C(C)(C)C)CC2)cc1 (stereo not drawn)	DENV2 CPE inconclusive (no result: PGC1a acetyl inh)
CCOC(=O)[C@@H]1[C@H]2COc3ccc(Br)cc3[C@@H]2N2C(=O)N(c3cccc(F)c3)C(=O)[C@@]12C	DENV2 CPE 93.3 (no result: PGC1a acetyl inh)
O=C(Nc1ccc(Br)cc1F)C1CCN(c2nnc(-n3cccc3)s2)CC1	DENV2 CPE 26 (no result: PGC1a acetyl inh)
COc1ccc2c3c([nH]c2c1)[C@H](CO)N(Cc1ccc(F)cc1)CC31CN(C(=O)NC(C)C)C1	none (no result: DENV2 CPE, CaV13 FRET inh, ERAP1 HTS inh, PGC1a acetyl inh)
CCC1(CC)Cc2ccccc2-c2nc(NCCCO)[nH]c(=O)c21	none
CCC[n+]1c(C)sc2c(OC)ccc(OC)c21	ERAP1 HTS inh 52
O=[N+]([O-])c1ccc(N2CCCC2)nc1N1CCCC1	none
CCCC(=O)Nc1ccc2c(c1)OC[C@H](C)N(C(=O)CC1CC1)C[C@H](C)[C@H](OC)CN(C)C2=O	none (no result: CaV13 FRET inh)
O=C(C[C@@H]1CC[C@H](NC(=O)c2cccc(F)c2)[C@@H](CO)O1)NCc1ccccc1	none (no result: CaV13 FRET inh)
O=C(N/N=C/c1cn(-c2ccccc2)nc1-c1cccnc1)c1ccc(F)cc1	rRNA inh HTS -25
C[C@@H]1CN([C@H](C)CO)C(=O)CCCn2cc(nn2)CO[C@@H]1CN(C)Cc1ccncc1	none (no result: DENV2 CPE, CaV13 FRET inh)
CCCC(=O)Nc1ccc2c(c1)C(=O)N(C)[C@H]1CC[C@H](CC(=O)N3CCCCC3)O[C@H]1CO2	none (no result: CaV13 FRET inh)
C[C@H](CO)N1C[C@H](C)[C@@H](CN(C)C(=O)c2cccc(F)c2)Oc2ncc(-c3cccnc3)cc2C1=O	none (no result: CaV13 FRET inh)
Cn1c(SCc2ccc(Cl)cc2Cl)nc(C(F)(F)F)cc1=O	INS-1E GSIS act 64.7 (no result: rRNA inh HTS, DENV2 CPE, ERAP1 HTS inh)
C[C@H]1COCn2nncc2CC[C@@H](Cc2ccccc2)C(=O)N1	none (no result: DENV2 CPE, CaV13 FRET inh, ERAP1 HTS inh, PGC1a acetyl inh)
O=S(=O)(c1cccs1)N1CCCCN2[C@@H](CO)[C@@H](c3ccc(Br)cc3)[C@@H]2C1	none (no result: CaV13 FRET inh)
